Assay results: the supplement of paper PMC12669032
A number with no mark means an inactive call.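 How the source made its calls: active = AUC reduced over 20% with Padj below 0.05 in at least 2 of 3 replicates; inactive = otherwise.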

How the values were obtained:
Experiment in all cases: growth AUC relative to DMSO control (median of replicates) (fraction); higher = more growth (less inhibition), active = hit call of the paper
Conditions in all cases: 20 µM; 24 h
Akkermansia muciniphila = system: Akkermansia muciniphila
How it was run: (§1)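 Gut bacterial monocultures were grown anaerobically at 37 °C in mGAM from a starting OD600 of 0.05 with 20 µM compound (1% DMSO), in round-bottom 96-well plates under pierced gas-permeable seals, and OD600 was read hourly for 24 h. With the minimum OD set to 0, area under the growth curve was normalised to the plate median of solvent-only wells, or to row and column medians on the industrial chemical plate. Each value is the median of three biological replicates grown on separate days.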

Bacteroides caccae = system: Bacteroides caccae
How it was run: as §1

Bacteroides clarus = system: Bacteroides clarus
How it was run: as §1

Bacteroides dorei = system: Bacteroides dorei
How it was run: as §1

Bacteroides stercoris = system: Bacteroides stercoris
How it was run: as §1

[1] = system: Bacteroides thetaiotaomicron
How it was run: as §1

Bacteroides uniformis = system: Bacteroides uniformis
How it was run: as §1

[2] = system: Bifidobacterium longum subsp. longum
How it was run: as §1

Clostridium difficile = system: Clostridium difficile
How it was run: as §1

Collinsella aerofaciens = system: Collinsella aerofaciens
How it was run: as §1

Coprococcus comes = system: Coprococcus comes
How it was run: as §1

Escherichia coli ED1a = system: Escherichia coli ED1a
How it was run: as §1

Escherichia coli IAI1 = system: Escherichia coli IAI1
How it was run: as §1

Eubacterium rectale = system: Eubacterium rectale
How it was run: as §1

[3] = system: Fusobacterium nucleatum subsp. animalis
How it was run: as §1

Lactobacillus gasseri = system: Lactobacillus gasseri
How it was run: as §1

Lactobacillus paracasei = system: Lactobacillus paracasei
How it was run: as §1

Odoribacter splanchnicus = system: Odoribacter splanchnicus
How it was run: as §1

[4] = system: Parabacteroides distasonis
How it was run: as §1

Parabacteroides merdae = system: Parabacteroides merdae
How it was run: as §1

SMILES	growth AUC (Akkermansia muciniphila)	growth AUC (Bacteroides caccae)	growth AUC (Bacteroides clarus)	growth AUC (Bacteroides dorei)	growth AUC (Bacteroides stercoris)	growth AUC [1]	growth AUC (Bacteroides uniformis)	growth AUC [2]	growth AUC (Clostridium difficile)	growth AUC (Collinsella aerofaciens)	growth AUC (Coprococcus comes)	growth AUC (Escherichia coli ED1a)	growth AUC (Escherichia coli IAI1)	growth AUC (Eubacterium rectale)	growth AUC [3]	growth AUC (Lactobacillus gasseri)	growth AUC (Lactobacillus paracasei)	growth AUC (Odoribacter splanchnicus)	growth AUC [4]	growth AUC (Parabacteroides merdae)
CCCCCCCCCCCCC1=C(OC(C)=O)C(=O)c2ccccc2C1=O	1.04	0.926	0.934	0.969	0.988	0.996	0.987	0.827	0.926	0.0278 (active)	0.863	1	0.975	0.889	1.02	0.504 (active)	0.894	0.959	0.933	0.878
Cc1cc(Cl)ccc1O[C@H](C)C(=O)O	1.04	0.841	1	0.982	1.15	0.991	0.958	1.01	0.972	0.968	1.01	1	0.98	1.06	1.08	0.873	0.979	1.1	0.961	0.956
ClC1=C(Cl)C2(Cl)C3C(Cl)C=CC3C1(Cl)C2(Cl)Cl (stereo not given)	1.1	1.01	1.01	0.958	1.08	0.99	0.983	0.932	0.963	0.951	0.989	1.02	1	1.09	1.12	0.856	0.967	0.964	0.842	1.02
CC(=NCc1ccc(Cl)nc1)NC#N	1.01	1.02	1.05	1.04	1.1	0.99	1.03	1.02	1.03	1.02	1	1.02	1.03	1	1.09	0.997	1.03	1.04	0.999	0.968
O=C(O)C(Cl)Cl	0.875	0.977	0.966	1.02	0.994	0.999	1.01	1.01	1	0.981	0.959	1.01	0.966	0.977	1.04	1.04	1.05	0.997	0.998	1.03
CC(C)(COCc1cccc(Oc2ccccc2)c1)c1ccc(OC(F)(F)Br)cc1	0.955	0.982	0.973	1.01	1.04	0.976	1.02	0.966	1.01	0.953	0.961	0.999	0.995	0.903	0.939	1.01	1.05	0.988	1.01	0.979
O=C(O)C(F)(F)C(F)(F)C(F)(F)C(F)(F)C(F)(F)C(F)(F)C(F)(F)F	1.01	1	1	0.998	1.01	1.04	0.963	1.04	0.991	1	1.02	1	0.998	1	1	1.01	0.966	0.979	0.934	1
Clc1ccc(C2(Cn3cncn3)CC(Br)CO2)c(Cl)c1 (stereo not given)	1.07	0.973	0.982	0.955	0.921	0.961	0.944	0.896	0.978	0.951	0.997	0.989	1	0.806	0.914	0.891	0.987	0.961	0.952	0.924
Cc1cc(C)nc(Nc2ccccc2)n1	0.869	0.98	0.957	1	0.987	0.957	0.97	1	0.983	0.999	0.986	1.01	0.974	0.983	1.01	1.09	0.988	0.965	1	0.971
CCOP(=S)(OCC)SCn1nnc2ccccc2c1=O	0.989	0.969	0.993	1.01	1.1	0.908	0.913	1.04	1.02	1.03	1.01	1.01	1.03	1.02	1.09	1.01	1.05	0.926	0.707 (active)	0.946
COC(=O)COc1ccc(Cl)cc1Cl	0.95	0.944	0.983	0.969	0.853	1.01	1.04	0.914	1	0.925	0.98	0.968	0.968	1.21	0.946	0.915	1.04	1.14	0.931	0.964
Nc1c(Cl)c(Cl)c(Cl)c(Cl)c1Cl	0.856	0.897	0.935	0.956	0.945	0.968	0.981	0.949	0.988	1	0.958	0.986	0.95	1.01	0.983	0.972	0.869	0.993	1.04	0.971
OC(c1ccc(F)cc1)(c1cncnc1)c1ccccc1Cl (stereo not given)	0.95	0.993	0.951	0.966	0.991	0.942	0.954	1.01	0.966	0.988	0.962	0.996	1.01	0.965	1.06	0.969	1.02	0.931	1	0.782 (active)
CCOP(=S)(OCC)SCCS(=O)CC (stereo not given)	1.04	1.02	0.979	0.985	1.02	1.02	1.05	1	0.967	1	0.971	0.985	0.98	1.11	1.02	0.941	0.948	1.06	1.01	1
COc1nc(C)nc(NC(=O)NS(=O)(=O)c2ccccc2Cl)n1	0.942	1	0.959	0.99	0.929	0.958	1	0.938	1.02	1.04	0.971	0.982	0.988	0.986	1.02	1.07	1.01	0.952	1.01	0.979
C#CCC1=C(C)C(OC(=O)C2C(C=C(C)C)C2(C)C)CC1=O (stereo not given)	1.05	0.892	1.04	0.964	1.01	1.01	0.932	1.02	0.969	0.985	0.997	1.02	1	1.03	1.06	0.998	1	1.11	0.952	0.946
